Data: PubChem BioAssay (NCATS)
Values joined by “and” are separate entries in the source; they are usually repeats but may differ in a detail not shown here. Equal values may be shown once. Records with an inconclusive call do not appear. Active and inactive are the calls of the source. Unless noted, the call rests on the fitted dose curve; in most records, active means well fitted curve in the direction sought with a large enough effect; inconclusive means small, poorly fitted or top-dose-only effect, or another doubt; inactive means no such curve, though single readings can be large; an effect the other way counts as inactive or inconclusive.

Key:
[1] = qHTS Assay for Identifying Gametocytocidal Compounds (AID 743244);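 further: on the % scale 0 is the no-effect control and ±100 the full control effect; actives lower the fluorescent signal which means gametocytes are killed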; conditions: P. falciparum 3D7 stage III-V gametocytes, alamarBlue, 72 h; max response: stronger effect = lower value
Method in brief: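 Fluorescence at Ex 525/Em 598 nm, recorded 24 h after alamarBlue addition, reports residual metabolic activity of 3D7 gametocytes (stages III–V) following 72 h compound exposure at 37 °C, 5% CO2.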

[2] = qHTS profiling for inhibitors of Plasmodium falciparum (3D7) proliferation (AID 743322);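 further: infected erythrocytes exposed to compound for 72 h before lysis; 100% = DMSO vehicle wells and 0% = 0.29 µM artemisinin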; conditions: P. falciparum 3D7 proliferation, at 28.7 µM (top of the series)
Method in brief: (§1)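 Parasite DNA was quantified by SYBR Green I fluorescence (ex 485, em 535 nm) after overnight lysis in saponin/Triton buffer at room temperature. Cultures at 0.3% parasitemia and 2.5% hematocrit were first exposed to compound for 72 h at 37 C; signals were normalised to artemisinin (0.29 uM) and vehicle wells.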

[3] = qHTS profiling for inhibitors of Plasmodium falciparum (DD2) proliferation (AID 743323; call rule not given here); conditions: at 28.7 µM (top of the series), lower = more inhibition
Method in brief: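 Parasite DNA quantified by SYBR Green fluorescence (ex 485, em 535 nm) after saponin/Triton lysis and overnight dark incubation. Cultures: 0.3% parasitemia, 2.5% hematocrit, 72 h, 37 C; data scaled between DMSO and 0.29 uM artemisinin.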

[4] = qHTS profiling for inhibitors of Plasmodium falciparum (HB3) proliferation (AID 743324); conditions: Plasmodium falciparum HB3 blood-stage proliferation; at 28.7 µM (top of the series);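 further: 100% = DMSO vehicle wells and 0% = artemisinin-treated control wells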
Method in brief: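 SYBR Green fluorescence (485 ex/535 em) of lysed cultures, incubated overnight at room temperature in the dark, quantifies parasite DNA. Infected erythrocytes at 0.3% parasitemia and 2.5% hematocrit were exposed 72 h; values normalized to DMSO and 0.29 uM artemisinin controls.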

[5] = qHTS profiling of the MIPE4 collection as inhibitors of Plasmodium falciparum (3D7) proliferation (AID 743344; call rule not given here;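 further: scaled between DMSO vehicle wells and 0.29 µM artemisinin as full inhibition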); conditions: P. falciparum 3D7 in erythrocytes, SYBR Green DNA fluorescence, 72 h; at 28.5 µM (top of the series) unless noted
Method in brief: as §1

[6] = qHTS profiling of the MIPE4 collection as inhibitors of Plasmodium falciparum (DD2) proliferation (AID 743345; call rule not given here); conditions: P. falciparum Dd2 in erythrocytes, SYBR Green DNA, 72 h; at 28.5 µM (top of the series) unless noted
Method in brief: as §1

[7] = qHTS profiling of the MIPE4 collection as inhibitors of Plasmodium falciparum (DD2) proliferation (Rep 2) (AID 743346; call rule not given here); conditions: P. falciparum Dd2 in erythrocytes, SYBR Green DNA, 72 h; at 28.5 µM (top of the series) unless noted
Method in brief: as §1

[8] = qHTS profiling of the MIPE4 collection as inhibitors of Plasmodium falciparum (HB3) proliferation (AID 743347; call rule not given here;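 further: plate controls were DMSO vehicle wells for no effect and artemisinin wells for full effect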); conditions: P. falciparum HB3 in erythrocytes, SYBR Green DNA, 72 h; at 28.5 µM (top of the series) unless noted
Method in brief: as §1

[9] = High-throughput drug toxicity screening in the BPDCN cell line Gen2.2 (AID 1224824; call rule not given here;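 further: cells exposed to compounds for 48 h before reading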); conditions: Gen2.2 BPDCN cells; at 45.8 µM (top of the series) unless noted
Method in brief: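 CellTiter-Glo luminescence after 48 h compound exposure of Gen2.2 cells; percent activity set with DMSO as 100% and bortezomib (9.2 uM final) as 0%. Cells seeded at 500 per well, RPMI + 10% FBS, 37 °C.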

[10] = High-throughput drug toxicity screening in the BPDCN cell line Cal-1 (AID 1224825; call rule not given here); conditions: Cal-1 BPDCN cell viability, qHTS; at 45.8 µM (top of the series) unless noted
Method in brief: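 CellTiter-Glo luminescence after 48 h compound exposure; percent activity scaled with DMSO as 100% and bortezomib (9.2 uM final) as 0%. Cal-1 cells seeded at 500/well in RPMI, 10% FBS, no phenol red.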

[11] = qHTS assay for measurement of the activity of small molecule inhibitors on Zika virus induced Caspase-3 activity in human iPSC derived neural progenitor cells (hNPCs) (AID 1224857); further: % of control where 0% means no effect; nearly all actives have a fitted effect of over 65% in size
Method in brief: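 Zika virus (2 FFU/cell) infection of human iPSC-derived NPCs, 6 h, following 1 h compound preincubation. Read-out: Caspase-Glo 3/7 luminescence.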

[12] = qHTS assay for measurement of the activity of small molecule inhibitors on Zika virus induced Caspase-3 activity in human astrocytoma cells (AID 1224859);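 further: plate controls were ZIKV-infected untreated cells for no effect and uninfected cells for full effect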
Method in brief: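 Caspase activation in ZIKV-infected SNB-19 cells (2 FFU/cell, 6 h) measured by Caspase-Glo 3/7 luminescence after 30 min RT; compound pre-incubated 1 h; normalised to uninfected and infected controls.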

[13] = qHTS Screen of the MIPE 4.0 Collection Against Ewings Sarcoma (RDES) (AID 1259252); further: nearly all actives have a fitted effect of over 35% in size; further: potency means the concentration at half of the fitted maximal effect
Method in brief: (§2)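 Dose series incubated 48 h with cells in RPMI plus 5% FBS, glutamine and penicillin/streptomycin; cell viability then quantified via CellTiter-Glo.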

[14] = qHTS Screen of the MIPE 4.0 Collection Against Ewings Sarcoma (TC71) (AID 1259253); further: nearly all actives have a fitted effect of over 40% in size; further: potency means the concentration at half of the fitted maximal effect
Method in brief: as §2

[15] = qHTS Screen of the MIPE 4.0 Collection Against Ewings Sarcoma (EW8) (AID 1259255); further: nearly all actives have a fitted effect of over 35% in size; further: potency means the concentration at half of the fitted maximal effect;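 on viability: 100% = DMSO-treated cells and 0% = medium-only wells without cells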
Method in brief: as §2

[16] = qHTS Screen of the MIPE 4.0 Collection Against Ewings Sarcoma (TC32) (AID 1259256); further: nearly all actives have a fitted effect of over 45% in size; further: potency means the concentration at half of the fitted maximal effect
Method in brief: as §2

[17] = target: T1, Hexokinase-4 (Homo sapiens) + Glucokinase regulatory protein (Homo sapiens) (UniProt P35557+Q14397); assay: qHTS assay for inhibitors of recombinant human GCK-GKRP interaction: ADP-Glo assay (AID 743206);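 further: plate controls were DMSO plus enzyme for no effect and no enzyme for full effect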
T1 sequence (P35557 whole entry, looked up): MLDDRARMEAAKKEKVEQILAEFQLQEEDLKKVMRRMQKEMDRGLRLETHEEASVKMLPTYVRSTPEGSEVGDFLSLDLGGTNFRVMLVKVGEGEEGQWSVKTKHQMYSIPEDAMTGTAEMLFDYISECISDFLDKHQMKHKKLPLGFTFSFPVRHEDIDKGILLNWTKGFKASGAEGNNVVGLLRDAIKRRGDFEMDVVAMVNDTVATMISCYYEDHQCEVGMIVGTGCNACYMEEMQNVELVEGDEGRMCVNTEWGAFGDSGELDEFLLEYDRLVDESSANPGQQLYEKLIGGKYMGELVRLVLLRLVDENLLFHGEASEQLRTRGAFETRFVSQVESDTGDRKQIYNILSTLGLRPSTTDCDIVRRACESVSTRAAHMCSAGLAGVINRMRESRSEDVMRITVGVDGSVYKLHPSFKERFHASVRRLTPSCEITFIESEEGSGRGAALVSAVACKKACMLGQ
T1 sequence (Q14397 whole entry, looked up): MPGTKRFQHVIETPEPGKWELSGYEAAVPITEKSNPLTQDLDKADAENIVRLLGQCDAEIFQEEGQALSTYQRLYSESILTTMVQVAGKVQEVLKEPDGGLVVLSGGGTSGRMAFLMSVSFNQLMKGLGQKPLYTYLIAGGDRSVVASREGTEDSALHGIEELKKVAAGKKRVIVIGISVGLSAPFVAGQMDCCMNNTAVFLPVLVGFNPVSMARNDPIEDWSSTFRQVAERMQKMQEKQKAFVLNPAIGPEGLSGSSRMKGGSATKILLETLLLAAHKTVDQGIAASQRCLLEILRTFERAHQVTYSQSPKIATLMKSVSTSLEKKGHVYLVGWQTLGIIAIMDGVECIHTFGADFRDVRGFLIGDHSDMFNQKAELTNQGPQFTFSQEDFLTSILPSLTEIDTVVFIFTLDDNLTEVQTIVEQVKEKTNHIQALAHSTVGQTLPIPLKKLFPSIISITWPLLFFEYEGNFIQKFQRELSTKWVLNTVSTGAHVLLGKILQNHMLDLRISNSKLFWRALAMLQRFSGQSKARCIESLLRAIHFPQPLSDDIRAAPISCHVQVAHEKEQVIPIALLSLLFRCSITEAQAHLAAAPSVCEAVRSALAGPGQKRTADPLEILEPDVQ
Method in brief: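 Pin-transferred compounds meet a 15 nM GST-GCK/15 nM FLAG-GKRP/2 uM S6P mix (dispense concentrations). ATP is then added to 0.4 mM final with 5 mM glucose, and the reaction runs 60 min at room temperature. ADP is quantified luminescently.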

[18] = target: T1, Hexokinase-4 (Homo sapiens) + Glucokinase regulatory protein (Homo sapiens); assay: qHTS assay for inhibitors of recombinant human GCK-GKRP interaction: HTRF assay (AID 743207);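 further: 0% = DMSO with GCK present and -100% = DMSO wells lacking GCK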
Method in brief: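 HTRF read-out (ex 320 nm; 615/665 nm emission) after 60 min RT equilibration of 5 nM GST-GCK, 5 nM FLAG-GKRP, 2 uM S6P, compound and anti-FLAG/anti-GST detection antibodies; signal normalized between DMSO wells with and without GCK.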

[19] = qHTS assay for cell viability of HEK293 cells (AID 743288); conditions: ATP luminescence (CellTiter-Glo), 18 h; max response: stronger effect = lower value; further: on the % scale 0 is the no-effect control and ±100 the full control effect; nearly all actives have a fitted effect of over 50% in size
Method in brief: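 ATP luminescence (CellTiter-Glo) reports metabolically competent cell number after parental HEK293 cells, 2,000/well, were treated with DMSO-dissolved compounds for 18 h at 37 C; reagent incubation 30 min, room temperature.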

[20] = qHTS assay for cell viability of the p53RE-bla HCT-116 cell line (AID 743292); further: on the % scale 0 is the no-effect control and ±100 the full control effect; nearly all actives have a fitted effect of over 55% in size
Method in brief: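 Compound-exposed HCT-116 (p53RE-bla) cells, 4,000 per well, were kept 16 h at 37 C following a 5 h preincubation. Cell number was estimated from total ATP by CellTiter-Glo luminescence read after 30 min at room temperature.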

Compound: CS(=O)(=O)CCNCc1ccc(-c2ccc3ncnc(Nc4ccc(OCc5cccc(F)c5)c(Cl)c4)c3c2)o1
- max response [1]: -3.58% (inactive) and 12% (inactive)
- remaining parasite growth % (stronger effect = lower value) [2]: 0.561%
- activity, percent of control [3]: 12.2%
- remaining proliferation (% of control), lower = more inhibition [4]: 1.42%
- parasite growth, % of DMSO control [5]: 8.87%
- parasite growth remaining, % of DMSO control (lower = more inhibition) [6]: 7.86%
- parasite growth, % of control (lower = inhibition) [7]: 51.8%
- growth, % of control [8]: 13%
- cell viability, % of control (lower = more cytotoxic) [9]: 4.7%
- viability (% of control) [10]: 2.82%
- Potency [11]: inactive
- Potency [12]: inactive
- Potency [13]: 0.59 µM (active)
- Potency [14]: 2 µM (active)
- Potency [15]: 8.33 µM (active)
- Potency [16]: 13.2 µM (active)

Compound: CN(C)c1nc(N(C)C)nc(N(C)C)n1
- Potency [17]: inactive
- Potency [18]: inactive
- max response [1]: 17.1% (inactive) and -2.91% (inactive)
- parasite growth, % of DMSO control [5]: 89.4%
- parasite growth, % of control (lower = inhibition) [7]: 104%
- growth, % of control [8]: 101%
- cell viability, % of control (lower = more cytotoxic) [9]: 97.5%
- viability (% of control) [10]: 106%
- Potency [11]: inactive
- Potency [12]: inactive
- Potency [13]: inactive
- Potency [15]: inactive
- Potency [16]: inactive

Compound: Cc1ccccc1N1C(=O)c2cc(S(N)(=O)=O)c(Cl)cc2NC1C (stereo not drawn)
- Potency [17]: inactive
- Potency [18]: inactive
- max response [1]: 6.66% (inactive) and 10.8% (inactive) and 1.37% (inactive)
- parasite growth, % of DMSO control [5]: 92.5%
- parasite growth, % of control (lower = inhibition) [7]: 83.2%
- growth, % of control [8]: 72.5%
- cell viability, % of control (lower = more cytotoxic) [9]: 73.5%
- viability (% of control) [10]: 108%
- Potency [11]: inactive
- Potency [12]: inactive
- Potency [13]: inactive
- Potency [14]: inactive
- Potency [15]: inactive
- Potency [16]: inactive

Compound: CCN1CCCC1CNC(=O)c1cc(S(=O)(=O)CC)c(N)cc1OC (stereo not drawn)
- Potency [17]: inactive
- Potency [18]: inactive
- max response [1]: -5.68% (inactive) and 24.9% (inactive)
- parasite growth, % of DMSO control [5]: 93.7%
- parasite growth, % of control (lower = inhibition) [7]: 50.9%
- growth, % of control [8]: 101%
- cell viability, % of control (lower = more cytotoxic) [9]: 143%
- viability (% of control) [10]: 55.1%
- Potency [11]: inactive
- Potency [12]: inactive
- Potency [13]: inactive
- Potency [14]: inactive
- Potency [15]: 20.9 µM (active)

Compound: NS(=O)(=O)c1cc2c(cc1Cl)NCNS2(=O)=O
- Potency [17]: inactive
- Potency [18]: inactive
- max response [1]: 6.34% (inactive) and 16.2% (inactive)
- max response [19]: -3.61% (inactive) and 2.79% (inactive)
- Potency [20]: inactive
- parasite growth, % of DMSO control [5]: 53.2%
- parasite growth, % of control (lower = inhibition) [7]: 39.6%
- growth, % of control [8]: 40.8%
- cell viability, % of control (lower = more cytotoxic) [9]: 159%
- viability (% of control) [10]: 125%
- Potency [11]: inactive
- Potency [12]: inactive
- Potency [13]: inactive
- Potency [14]: inactive
- Potency [15]: inactive
- Potency [16]: inactive

Compound: CC(C)(Oc1ccc(C2CC2(Cl)Cl)cc1)C(=O)O (stereo not drawn)
- Potency [17]: inactive
- Potency [18]: inactive
- max response [1]: 2.49% (inactive) and 6.24% (inactive)
- max response [19]: -8.57% (inactive)
- Potency [20]: inactive
- parasite growth, % of DMSO control [5]: 107% [at 57.5 µM]
- parasite growth remaining, % of DMSO control (lower = more inhibition) [6]: 105% [at 57.5 µM]
- parasite growth, % of control (lower = inhibition) [7]: 92.2% [at 57.5 µM]
- growth, % of control [8]: 81.2% [at 57.5 µM]
- cell viability, % of control (lower = more cytotoxic) [9]: 77.7% [at 92.2 µM]
- viability (% of control) [10]: 9.42% [at 92.2 µM]
- Potency [11]: inactive
- Potency [12]: inactive
- Potency [13]: 8.55 µM (active)
- Potency [15]: 7.62 µM (active)
- Potency [16]: 42.9 µM (active)
